Shown are actives, neighbours in structure and some others; about 2.5% of the full set was active somewhere.
TWEAK-Fn14 inh = blocks TWEAK-Fn14 interaction in a reporter cell assay | TWEAK-stimulated Fn14 reporter cells, luciferase luminescence, 8 h | inhibition, % at 10 µM | actives 2% (n = 360,000); in the data active = inhibition above about 50%
TROY signal inh = TROY signaling inhibition; Q293 LMP1-TROYcd NF-kB luciferase reporter, 4 h; inhibition, % at 10 µM; actives 0.98% (n = 360,000); AID 1347056;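 active = compounds whose plate-normalised and pattern-corrected inhibition of the luciferase reporter signal at the single screening dose is 50% or more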
EWS-Fli block = inhibitors of EWS/Fli oncoprotein transcriptional activity | A673 NR0B1-luciferase reporter, viability-normalised | inhibition, % at 12.6 µM | actives 0.67% (n = 350,000);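 active = mean inhibition of at least 50% after viability correction, with every replicate also passing that limit; inconclusive = mean reaches 50% but only one of two replicates passes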;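 also: firefly luciferase signal divided by Alamar Blue viability fluorescence both relative to DMSO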
EBV LMP1 NFkB = reduces LMP1-driven NF-kappaB luciferase signal | LMP1-induced NF-kappaB luciferase reporter cells, luminescence | inhibition, % at 12.5 µM | actives 0.69% (n = 350,000) | AID 504558; in the data active = inhibition above about 41%; inconclusive = no clear call, values can overlap the other calls
LGR2 antag = Drosophila LGR2 receptor signaling inhibition; AID 720647; actives 0.35% (n = 380,000); HEK293 LGR2, CRE-luciferase, bursicon-stimulated, 4 h; inhibition, % at 9.99 µM;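 active = drop in luminescence signal, shown as inhibition above about 50% in the replicate tests, limit read from the data, passing the limit was not always enough; inconclusive = probably only some replicates passing the limit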;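 also: agonist challenge used bursicon conditioned medium at about half maximal strength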
Large screens that a line does not name were inactive; ! = a repeat was not active.

COc1ccccc1C#Cc1ccc2c(c1)O[C@H](CN(C)C(C)=O)[C@H](C)CN([C@H](C)CO)S2(=O)=O	none (no result: TWEAK-Fn14 inh, TROY signal inh, EBV LMP1 NFkB)
CCC(=O)NC(c1cc(Cl)c2cccnc2c1O)C1CC1 (stereo not given)	EBV LMP1 NFkB 40
CNC[C@@H]1OCCCC[C@@H](C)Oc2ccc(NS(=O)(=O)c3ccccc3)cc2C(=O)N([C@@H](C)CO)C[C@@H]1C	none (no result: TWEAK-Fn14 inh, TROY signal inh, EBV LMP1 NFkB)
CC1CCc2c(sc(NC(=O)CSc3nc(N)cc(=O)[nH]3)c2C(N)=O)C1 (stereo not given)	TWEAK-Fn14 inh 67, TROY signal inh 53
CCOc1cc(/C=C2\COc3ccccc3C2=O)cc(Br)c1OCC(=O)N(C)C	TWEAK-Fn14 inh 70, TROY signal inh 79, EWS-Fli block 63
COc1ccc(C(=O)Oc2cc(/C=N/NS(=O)(=O)c3ccccc3)ccc2OC)cc1	none (no result: EWS-Fli block, LGR2 antag)
CC1(c2ccccc2)CC(C)(C)N2C(=O)C3(C(C#N)=C(N)Oc4cc(O)ccc43)c3cccc1c32 (stereo not given)	TWEAK-Fn14 inh 57
O=C(NCC1CCCO1)c1ccc(NC(=O)c2ccc(Br)cc2)cc1 (stereo not given)	none (no result: EBV LMP1 NFkB)
COC(CNC(=O)C1CCCN1C(=O)OCc1ccccc1)OC (stereo not given)	none
Cc1ccc(-c2nnc(SCC(=O)Nc3ccccc3F)o2)cc1	TWEAK-Fn14 inh 86, TROY signal inh 78, EWS-Fli block 85, EBV LMP1 NFkB 79, LGR2 antag 57
COc1ccc(-c2csc(NC(=O)c3ccc(OCC(=O)N4CCOCC4)c(OC)c3)n2)cc1OC	TWEAK-Fn14 inh 81.5, TROY signal inh 70.8 (no result: LGR2 antag)
CCN1C/C(=C/c2cccc([N+](=O)[O-])c2)C(=O)/C(=C/c2cccc([N+](=O)[O-])c2)C1	TWEAK-Fn14 inh 95, EBV LMP1 NFkB 97, LGR2 antag 84 (no result: EWS-Fli block)
c1ccc(-c2nc(-c3nccc4ccccc34)oc2-c2ccccc2)cc1	TWEAK-Fn14 inh 72.9, TROY signal inh 60.1, LGR2 antag 60.1
CCOC(=O)c1ccc(-n2c(CN3CCC(C(N)=O)CC3)nc3ccc([N+](=O)[O-])cc3c2=O)cc1	TROY signal inh 55
CC(=O)Oc1ccc(C(=O)NCCc2ccccc2)cc1	TWEAK-Fn14 inh 60
Cn1c(-c2ccccc2F)cc2onc(-c3ccccc3)c2c1=O	TWEAK-Fn14 inh 72.6, TROY signal inh 66.4
CCC(=O)NC(c1ccc(Cl)cc1Cl)c1ccc2cccnc2c1O (stereo not given)	EBV LMP1 NFkB 49
O=C([C@H]1[C@H](CO)[C@H]2Cn3c(ccc(-c4ccccc4F)c3=O)[C@@H]1N2C(=O)C1CCC1)N1CCOCC1	none (no result: TWEAK-Fn14 inh, TROY signal inh, EBV LMP1 NFkB)
CC1=CC(C)(C)N(C(=O)CCl)c2cc(C)ccc21	EWS-Fli block 68.4
Cc1nc2ccc(F)cc2cc1C(=O)NCc1ccco1	none (no result: EWS-Fli block, LGR2 antag)
CCC(C)N1C(=O)S/C(=C/c2ccc(N3CCOCC3)cc2C)C1=O (stereo not given)	TWEAK-Fn14 inh 51
CCN(CC)CCNC(=O)c1cc(-c2cccnc2)nc2ccc(S(=O)(=O)N3CCC(C)CC3)cc12	EWS-Fli block 63
O=C(/C=C\Nc1ccc2c(c1)OCO2)c1ccccn1	TWEAK-Fn14 inh 104, TROY signal inh 75, EBV LMP1 NFkB 72 (no result: EWS-Fli block, LGR2 antag)
O=C(COc1ccc(Cl)cc1)Nc1nc(-c2ccc(S(=O)(=O)N3CCOCC3)cc2)cs1	TWEAK-Fn14 inh 71.4 (no result: EWS-Fli block, LGR2 antag)
O=C(C[C@H]1C[C@@H]2c3cc(NS(=O)(=O)c4ccc(F)cc4)ccc3O[C@@H]2[C@H](CO)O1)NCc1ccc(-c2ccccc2)cc1	none (no result: TWEAK-Fn14 inh, TROY signal inh, EBV LMP1 NFkB)
C[C@@H]1CN([C@H](C)CO)C(=O)c2cc(NC(=O)C3CCCCC3)ccc2O[C@H]1CN(C)S(=O)(=O)c1ccc(Cl)cc1	none (no result: TWEAK-Fn14 inh, TROY signal inh, EBV LMP1 NFkB)
Cc1ccc(NC(=O)CN(C(=O)N2CCN(C)CC2)S(=O)(=O)c2ccc(C)cc2)cc1	TROY signal inh 55
O=C(C[C@H]1C=C[C@H](NC(=O)CN2CCOCC2)[C@H](CO)O1)NCCc1ccncc1	none (no result: TWEAK-Fn14 inh, TROY signal inh, EBV LMP1 NFkB)
CCCc1c(C(=O)Nc2ccc(C(F)(F)F)cc2)cnn1-c1ccccc1	EBV LMP1 NFkB 62
C[C@H]1CN([C@@H](C)CO)C(=O)Cc2cc(NC(=O)NC3CCCCC3)ccc2O[C@@H]1CN(C)C(=O)Nc1ccc2c(c1)OCO2	none (no result: TWEAK-Fn14 inh, TROY signal inh, EBV LMP1 NFkB)
CCc1nc(Nc2ccc3c(c2)OCCO3)c2oc3ccccc3c2n1	TWEAK-Fn14 inh 79 (no result: EWS-Fli block, LGR2 antag)
C[C@@H]1CCCCO[C@H](CN(C)C(=O)Nc2ccc(F)cc2)[C@H](C)CN([C@@H](C)CO)C(=O)c2cc(NC(=O)C3CCCCC3)ccc2O1	none (no result: TWEAK-Fn14 inh, TROY signal inh, EBV LMP1 NFkB)
Cc1ccc(C)c(NC(=O)CCC(=O)N/N=C/c2ccc[nH]2)c1	none (no result: EWS-Fli block)
C[C@H](CO)N1C[C@H](C)[C@H](CN(C)C(=O)CN(C)C)Oc2cc(C#Cc3cccnc3)ccc2S1(=O)=O	none (no result: TWEAK-Fn14 inh, TROY signal inh, EBV LMP1 NFkB)
COc1ccc2sc(-c3ccc(S(C)(=O)=O)cc3)c(C#CCO)c2c1	TWEAK-Fn14 inh 77, LGR2 antag 57
Cc1cccc(C(=O)N2CCN(c3ccc(C(F)(F)F)cn3)CC2)c1C	EBV LMP1 NFkB 45 (no result: EWS-Fli block, LGR2 antag)

Assay outcomes deposited in PubChem by several laboratories.
